The structures appear in SMILES notation. Activity calls are given as the source filed them. How the source made its calls: active means hit-call score of the fitted dose curve at least 0.9, where 1 is the maximum; inactive means score below 0.9.

Tumor necrosis factor (Homo sapiens), sequence (P01375 whole entry, looked up): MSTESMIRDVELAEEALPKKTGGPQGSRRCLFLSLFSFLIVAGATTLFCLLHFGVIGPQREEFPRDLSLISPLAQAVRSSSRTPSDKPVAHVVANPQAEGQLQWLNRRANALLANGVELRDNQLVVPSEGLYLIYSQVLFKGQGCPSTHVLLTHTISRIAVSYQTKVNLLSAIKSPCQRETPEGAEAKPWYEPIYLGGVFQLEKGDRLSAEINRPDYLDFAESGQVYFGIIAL

Read-out in the test: Tumor necrosis factor (Homo sapiens) (UniProt P01375)
Nature of the test: BSK_BT_xTNFa: BioMAP Diversity Plus: BT Assay for Tumor necrosis factor alpha (TNF-alpha) Biomarker Activity (AID 2284230). The conditions noted are these: primary human B cells with PBMC. On the procedure:
BSK_BT is a cell-based, multiplexed-readout assay that uses B cell and peripheral blood mononuclear cells, a human vascular primary cell co-culture, with measurements taken at 24 hours after chemical dosing in a microplate: 96-well plate.BSK_BT_xTNFa is an assay component of the BSK_BT assay. It measures secreted TNF-alpha related to regulation of gene expression using LumineX xMAP technology.Data from the assay component BSK_BT_xTNFa was analyzed at the endpoint, BSK_BT_xTNFa, in the positive analysis fitting direction relative to DMSO as the negative control and baseline of activity. Using a type of cytokine quantitation reporter, gain or loss-of-signal activity can be used to understand protein changes. To generalize the intended target to other relatable targets, this assay endpoint is annotated to the 'cytokine' intended target family, where the subfamily is 'inflammatory factor'.
The levels of cell surface (or secreted, indicated by the prefix "s") biomarker endpoints were measured by ELISA. Overt cytotoxicity to cells in confluent adherent cultures (all systems other than the BT system) was assessed by measuring total protein levels using sulforhodamine B (SRB) staining in parallel cultures at the time of biomarker measurements, indicated as SRB endpoints. For proliferation assays for adherent cell types, individual cell types are cultured at sub-confluence and relative cell numbers quantified by SRB staining at time points optimized for each system (48 h: 3C and CASM3C systems; 72 h: BT and HDF3CGF systems; 96 h: SAg system). SRB was performed by staining cells with 0.1% SRB after fixation with 10% TCA and reading wells at 560 nm.Viability and proliferation of PBMC (T cells) was quantified by Alamar Blue reduction for the SAg and BT systems. For PBMC viability (referred to as PBMC Cytotoxicity within the assay endpoint names), cells were plated (75,000/well in a 96-well plate) and then chemical samples added for 1 h before addition of activators, SEB and TSST-1 (20 ng/mL final concentration each). Cells were incubated for 90 h. Then, Alamar Blue (20 uL/well) (Invitrogen, Cat DAL1100) was added for 6 h, and the plates were read with a fluorescence microplate reader at 546/580 nm (excitation/emission). For PBMC proliferation, cells were plated and activated as above but incubated for only 16 h prior to addition of Alamar Blue. Plates were read after 6 h.
With `COP(=S)(OC)Oc1c(Cl)cc(C)cc1Cl`, the outcome was inactive. On the same count and under the same terms, next, `Oc1ccc(-c2ccccc2)cc1`: “inactive”. In the case of `ClC(Cl)=C(Cl)C(Cl)=C(Cl)Cl`, the result was inactive. Consider `ClC1=C(Cl)[C@]2(Cl)[C@H]3[C@H]([C@H]4C=C[C@H]3C4)[C@@]1(Cl)C2(Cl)Cl`, for which the half-maximal activity concentration (AC50) is 33.1 µM (active).

Consider `CCCCCCCCC(=O)NCc1ccc(O)c(OC)c1`, for which the outcome was inactive. As to `OCc1ccco1`, the outcome was inactive. For `CCOC(=O)/C=C(C)/C=C/C[C@@H](C)CCCC(C)C`, the half-maximal activity concentration (AC50) was 30.6 µM (active). As for `NC(=S)Nc1ccccc1`, the result was inactive. On to `Nc1ccc(-c2ccc(N)c(Cl)c2)cc1Cl`, for which the AC50 was 20 µM (active). As for `COC[C@H](C)N(C(=O)CCl)c1c(C)csc1C`, the result was inactive. The same measure, in the same setting: the entry for `CC(C)c1ccc(CO)cc1` is “inactive”; for `CCOP(=S)(OCC)SCCS(=O)(=O)CC` it is “inactive”. On to `O=C(O)CCC(F)(C(F)(F)F)C(F)(F)F`, for which the result was inactive. For the compound `COc1cc(OC)nc(NC(=O)NS(=O)(=O)c2ncccc2C(=O)N(C)C)n1`, the outcome was inactive. Still for that read-out and setting: next, `CCCCC(CC)CO[N+](=O)[O-]` (stereo unspecified): “inactive”. Still for that read-out and setting: the entry for `O=[N+]([O-])c1ccc2c3c(cccc13)CC2` is “inactive”; for `COP(=S)(OC)Oc1cc(Cl)c(Cl)cc1Cl` it is “inactive”. For `Nc1cccc2ccccc12`, the result was inactive. For `C(=NC1CCCCC1)=NC1CCCCC1`, the half-maximal activity concentration (AC50) is 10.9 µM (active).

With `COC(=O)c1sccc1S(=O)(=O)NC(=O)Nc1nc(C)nc(OC)n1`, the result was inactive. Consider `CC(C)CCCCCCOC(=O)c1ccccc1C(=O)OCCCCCCC(C)C`, for which the outcome was inactive. On the same count and under the same terms, next, `O=C(O)C(F)(F)C(F)(F)C(F)(F)C(F)(F)C(F)(F)C(F)(F)F`: “inactive”.

Regarding `O=S(=O)(c1ccc(Cl)cc1)c1ccc(Cl)cc1`, the result was inactive.

With `Nc1ncc([N+](=O)[O-])s1`, the outcome was inactive. For the compound `Oc1c(I)cc(I)cc1I`, the result was inactive.

With `BrCCBr`, the outcome was inactive.

As to `CCNc1nc(NC(C)(C)C)nc(SC)n1`, the concentration at half-maximal activity (AC50) is 20 µM (active). For the compound `O=C(O)C(F)(F)C(F)(F)C(F)(F)C(F)(F)C(F)(F)C(F)(F)C(F)(F)C(F)(F)C(F)(F)C(F)(F)F`, the result was inactive.

Turning to `CC1(C)Cc2cccc(O)c2O1`, the result was inactive. The same measure, in the same setting: the entry for `CCSC(C)CC1CC(=O)C(C(CC)=NOC/C=C/Cl)=C(O)C1` (stereo unspecified) is “inactive”; for `COP(=S)(OC)Oc1ccc(S(=O)(=O)N(C)C)cc1` it is “inactive”. With `CC(=O)C(Cl)C(=O)N(C)C` (stereo unspecified), the AC50 is 29.6 µM (active). For the compound `O=Cc1cccc(Oc2ccccc2)c1`, the result was inactive.

Turning to `O=C(OC1CCCCC1)c1ccccc1C(=O)OC1CCCCC1`, the AC50 is 32.1 µM (active). For the compound `COP(=S)(OC)Oc1ccc(Sc2ccc(OP(=S)(OC)OC)cc2)cc1`, the outcome was inactive.

On to `CCOP(=S)(OCC)Oc1ccc(S(C)=O)cc1` (stereo unspecified), for which the result was inactive.

Broadly, the AC50 is the midpoint of the concentration-response curve, whichever way the signal moves.
